# Hits are enriched below; roughly 1.9% of the tested compounds scored in any of these assays.
# VLA-4 agonist: enhancers of LDV-FITC binding to VLA-4 integrin, primary screen, Jurkat cells, flow cytometry; activation, % at 10 µM (by protocol); 24,000 tested, under 10 active; Integrin alpha-4 (Homo sapiens), P13612;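 active = fluorescent ligand binding to cells raised by more than 40% of the manganese-induced maximum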
# Prostate diff: activators of LNCaP prostate cell differentiation, primary screen, flow cytometry side scatter; 4 d; side scatter shift, % at 10 µM; 24,000 tested, 0.56% active;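 active = side scatter shift above 30%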;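 also: androgen-responsive LNCaP prostate cancer cells in charcoal-stripped serum medium; higher shift means more granular cells and more differentiation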
# FPR ligand: human FPR ligands by binding competition, primary screen, cell-based, FPRL1 counter-screen, flow cytometry; inhibition, % (no concentration beside the values); 24,000 tested, 0.74% active; fMet-Leu-Phe receptor (Homo sapiens), P21462; AID 440, 2006; FPR-expressing cells, fluorescent ligand binding
# VLA-4 antagonist: inhibitors of LDV-FITC binding to Mn2+-activated VLA-4, primary screen, Jurkat cells; Integrin alpha-4 (Homo sapiens), P13612; inhibition, % at 10 µM (by protocol); LDV-FITC binding with Mn2+, flow cytometry; 100% = Mn2+-driven binding gain fully reversed; 24,000 tested, 0.2% active;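 active = inhibition above 50%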
# Autofluor Jurkat: compound autofluorescence on Jurkat cells, primary screen, artefact control for VLA-4 allosteric ligand project, cell-based, flow cytometry. stronger effect = higher value; 1 = vehicle-only cell background. fluorescence ratio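 (tested at 10 µM compound in the well)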. 24,000 tested, 0.61% active. AID 576, 2007;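 active = fluorescence ratio above 2.44, which is 1 plus 3 SD of all ratios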;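 also: green fluorescence of cells measured with 488 nm excitation and 530 nm emission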
# FPRL1 ligand: human FPRL1 ligands by binding competition, primary screen, cell-based, FPR counter-screen, flow cytometry | inhibition, % (no concentration beside the values) | N-formyl peptide receptor 2 (Homo sapiens), P25090 | FPRL1-expressing cells, fluorescent ligand binding inhibition | AID 441, 2006 | 24,000 tested, 0.3% active
# A number is an active result; – = inactive; ? = inconclusive. Rule as the data show it, unless noted: active = inhibition above about 30%; inconclusive = no clear call, values can overlap the other calls; inactive = below that.
SMILES,VLA-4 agonist,Prostate diff,FPR ligand,VLA-4 antagonist,Autofluor Jurkat,FPRL1 ligand
CC(C)[C@@]1(NC(=O)[C@@H]2C=C3c4cccc5[nH]cc(c45)C[C@H]3N(C)C2)O[C@@]2(O)[C@@H]3CCCN3C(=O)[C@H](Cc3ccccc3)N2C1=O,?,–,–,?,3.5,–
CCOC(=O)c1cc2c(cn1)[nH]c1ccccc12,–,–,–,–,–,–
Cc1ccc2c(c1)[C@@H]1CN(C)CC[C@@H]1N2C(=O)Nc1cccc(C(F)(F)F)c1,–,55.0,–,–,–,–
O=C(CN1CC(c2ccccc2)CC1=O)Nc1ccccc1 (stereo unspecified),–,–,–,–,–,–
COc1ccc(C2SCC(=O)Nc3c2c(=O)[nH]n3C2CCCCCC2)cc1OC (stereo unspecified),–,–,–,–,–,–
O=c1c2ccccc2[se]n1-c1ccccc1,40.0,–,–,–,–,–

# Compound activity deposited in PubChem by NMMLSC.
